Measurements: PubChem BioAssay AID1159580 (chemical genetic matrix, 2015)
Among all 5,500 compounds or so, about 2,000 (36%) were called active. Roughly 18% stayed inconclusive and do not appear here. No stated cut-off is given here; in the data, active means normalized growth mostly below about 0.91 (no sharp cut-off); inconclusive means no clear call, values can overlap the other calls; inactive means mostly above about 0.92. The list shows a part of the results.

Test: chemical genetic growth profiling, strain panel (AID 1159580);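 further: tested at 20 µM; growth read once vehicle control cultures reached saturation at 30 °C; 1 = growth at the plate median or of vehicle wells; lower values mean less growth of the strain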
Conditions: S. cerevisiae deletion strains, growth OD
[1] = locus YAR019C, strain CDC15, active compounds read low
[2] = locus YBL105C, strain PKC1, active compounds read low
[3] = locus YBR135W, strain CKS1, active compounds read low
[4] = locus YBR136W, strain MEC1, active compounds read low
[5] = locus YBR160W, strain CDC28, active compounds read low
[6] = locus YDL017W, strain CDC7, active compounds read low
[7] = locus YDL028C, strain MPS1, active compounds read low
[8] = locus YDL101C, strain DUN1, active compounds read low
[9] = locus YDL108W, strain KIN28, active compounds read low
[10] = locus YDL132W, strain cdc53, active compounds read low
[11] = locus YDL214C, strain PRR2, active compounds read low
[12] = locus YDR052C, strain DBF4, active compounds read low
[13] = locus YDR054C, strain cdc34, active compounds read low
[14] = locus YDR226W, strain ADK1, active compounds read low
[15] = locus YDR477W, strain SNF1, active compounds read low
[16] = locus YER123W, strain YCK3, active compounds read low
[17] = locus YER133W, strain GLC7, active compounds read low
[18] = locus YFL009W, strain cdc4, active compounds read low
[19] = locus YFL029C, strain CAK1, active compounds read low
[20] = locus YFR003C, strain YPI1, active compounds read low
[21] = locus YFR019W, strain FAB1, active compounds read low
[22] = locus YFR028C, strain CDC14, active compounds read low
[23] = locus YGR040W, strain KSS1, active compounds read low
[24] = locus YGR052W, strain FMP48, active compounds read low
[25] = locus YGR092W, strain DBF2, active compounds read low
[26] = locus YHR030C, strain SLT2, active compounds read low
[27] = locus YHR079C, strain IRE1, active compounds read low
[28] = locus YHR082C, strain KSP1, active compounds read low
[29] = locus YHR205W, strain SCH9, active compounds read low
[30] = locus YIL147C, strain SLN1, active compounds read low
[31] = locus YJL095W, strain BCK1, active compounds read low
[32] = locus YJL128C, strain PBS2, active compounds read low
[33] = locus YJL157C, strain FAR1, active compounds read low
[34] = locus YJR016C, strain ILV3, active compounds read low
[35] = locus YJR066W, strain TOR1 (second series), active compounds read low
[36] = locus YJR066W, strain TOR1, active compounds read low
[37] = locus YKL048C, strain ELM1, active compounds read low
[38] = locus YKL067W, strain YNK1, active compounds read low
[39] = locus YKL101W, strain HSL1, active compounds read low
[40] = locus YKL193C, strain SDS22, active compounds read low
[41] = locus YKL203C, strain TOR2, active compounds read low
[42] = locus YLR113W, strain HOG1, active compounds read low
[43] = locus YLR133W, strain CKI1, active compounds read low
[44] = locus YLR403W, strain SFP1, active compounds read low
[45] = locus YML070W, strain DAK1, active compounds read low
[46] = locus YMR001C, strain CDC5, active compounds read low
[47] = locus YMR205C, strain PFK2 (second series), active compounds read low
[48] = locus YMR277W, strain FCP1, active compounds read low
[49] = locus YNL006W, strain LST8, active compounds read low
[50] = locus YNL020C, strain ARK1, active compounds read low
[51] = locus YNL161W, strain CBK1, active compounds read low
[52] = locus YNL183C, strain NPR1, active compounds read low
[53] = locus YNL207W, strain RIO2, active compounds read low
[54] = locus YNL222W, strain SSU72, active compounds read low
[55] = locus YNL307C, strain MCK1 (second series), active compounds read low
[56] = locus YOL078W, strain AVO1, active compounds read low
[57] = locus YOL136C, strain PFK27, active compounds read low
[58] = locus YOR061W, strain CKA2, active compounds read low
[59] = locus YOR119C, strain RIO1, active compounds read low
[60] = locus YOR231W, strain MKK1, active compounds read low
[61] = locus YOR329C, strain SCD5, active compounds read low
[62] = locus YPL031C, strain PHO85, active compounds read low
[63] = locus YPL153C, strain RAD53, active compounds read low
[64] = locus YPL204W, strain HRR25, active compounds read low
[65] = locus YPL209C, strain IPL1, active compounds read low
[66] = locus YPL256C, strain CLN2, active compounds read low
[67] = locus YPR025C, strain CCL1, active compounds read low
[68] = locus YPR106W, strain ISR1, active compounds read low
[69] = locus YPR111W, strain DBF20, active compounds read low
[70] = strain NNK1, active compounds read low
[71] = strain TSCII, active compounds read low

Measured: normalized growth

CSc1n[nH]c(-c2cc(C(C)(C)C)oc2C)c1C#N
active: [26] 0.542 | [42] 0.776 | [66] 0.814
inactive: [1] 0.949 | [2] 0.951 | [3] 0.952 | [4] 0.967 | [5] 0.955 | [6] 0.953 | [7] 0.966 | [8] 0.967 | [9] 0.937 | [10] 0.933 | [11] 0.847 | [12] 0.964 | [13] 0.934 | [14] 0.952 | [15] 0.835 | [16] 0.834 | [17] 0.867 | [18] 0.962 | [19] 0.928 | [20] 0.95 | [21] 0.943 | [22] 0.979 | [23] 0.847 | [24] 0.833 | [25] 0.78 | [27] 0.86 | [28] 0.818 | [29] 0.908 | [30] 0.954 | [31] 0.744 | [32] 0.894 | [33] 0.883 | [34] 0.946 | [35] 0.897 | [36] 0.789 | [37] 0.949 | [38] 0.846 | [39] 0.914 | [40] 0.948 | [41] 0.908 | [43] 0.888 | [44] 0.885 | [45] 0.879 | [46] 0.945 | [47] 0.888 | [48] 0.938 | [49] 0.947 | [50] 0.892 | [51] 0.948 | [52] 0.815 | [53] 0.937 | [54] 0.944 | [55] 0.89 | [56] 0.943 | [57] 0.906 | [58] 0.909 | [59] 0.83 | [60] 0.847 | [61] 0.948 | [62] 0.824 | [63] 0.819 | [64] 0.818 | [65] 0.959 | [67] 0.948 | [68] 0.947 | [69] 0.94 | [70] 0.943 | [71] 0.925

CSc1sc(C(=O)Sc2ccccc2)cc1S(=O)(=O)C(C)C
active: [42] 0.688
inactive: [1] 0.994 | [2] 0.997 | [3] 0.995 | [4] 0.991 | [5] 1 | [6] 0.995 | [7] 0.996 | [8] 1 | [9] 0.999 | [10] 0.983 | [11] 0.962 | [12] 0.993 | [13] 0.976 | [14] 1 | [15] 0.966 | [16] 0.902 | [17] 0.958 | [18] 0.979 | [19] 0.983 | [20] 0.994 | [21] 0.987 | [22] 0.992 | [23] 0.956 | [24] 0.927 | [25] 0.95 | [26] 0.997 | [27] 1 | [28] 0.988 | [29] 0.911 | [30] 0.99 | [31] 0.937 | [32] 0.937 | [33] 0.941 | [34] 0.988 | [35] 0.971 | [36] 1 | [37] 0.953 | [38] 0.961 | [39] 0.94 | [40] 0.992 | [41] 1.02 | [43] 0.955 | [44] 0.945 | [45] 0.93 | [46] 0.985 | [47] 0.966 | [48] 0.979 | [49] 0.997 | [50] 0.961 | [51] 0.993 | [52] 0.941 | [53] 0.974 | [54] 0.997 | [55] 0.946 | [56] 0.975 | [57] 0.929 | [58] 0.95 | [59] 1 | [60] 0.921 | [61] 0.994 | [62] 0.972 | [63] 0.988 | [64] 0.948 | [65] 0.994 | [66] 0.969 | [67] 0.996 | [68] 0.997 | [69] 0.979 | [70] 0.977 | [71] 0.98
